PNC inhibitor: inhibitors of perinucleolar compartment assembly; PC3M PTB-GFP, PNC prevalence imaging, 16 h; active compounds read low; activity change (PNC), negative = inhibition, % at 10 µM; 3.1% of 140,000 active;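 active = readout at or below -70, meaning at least 70% loss of cells showing the perinucleolar compartment, a nuclear body marking cancer cells; inconclusive = readout between -30 and a set limit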;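 also: plate controls were DMSO wells for no effect and camptothecin positive control wells for full effect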
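Compounds are pinned in duplicate onto adhered PC3M cells stably expressing GFP-tagged PTB and incubated 16 h at 37 C. Cells are then fixed, nuclei stained with Hoechst, and PNC-positive cells counted.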
HPGD block: inhibitors of human 15-hydroxyprostaglandin dehydrogenase (HPGD); purified HPGD, NADH fluorescence kinetic, PGE2 substrate; Potency, µM, for the others: top-dose activity change, negative = inhibition, most hits filed as inhibitors; 4.3% of 150,000 active; also: potency is read from the fitted curve at half-maximal effect
Target sequence (P15428 whole entry, looked up): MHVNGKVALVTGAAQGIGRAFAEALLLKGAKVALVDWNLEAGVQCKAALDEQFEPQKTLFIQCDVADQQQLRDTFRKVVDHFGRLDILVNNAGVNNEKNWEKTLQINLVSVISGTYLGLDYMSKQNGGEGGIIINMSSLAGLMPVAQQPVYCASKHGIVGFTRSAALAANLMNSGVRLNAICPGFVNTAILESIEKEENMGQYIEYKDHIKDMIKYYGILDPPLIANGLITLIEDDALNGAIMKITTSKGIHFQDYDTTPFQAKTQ
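20 nM HPGD preincubated 15 min at room temperature with compound in 50 mM Tris-HCl pH 8, 0.01% Tween 20. Started with 1 mM NAD+ and 30 uM prostaglandin E2; NADH fluorescence (360/450 nm) read 5 times over 30-s intervals, last minus first.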
ALDH1A1 block: inhibitors of human aldehyde dehydrogenase 1A1; P00352; Purified ALDH1A1, NADH fluorescence, propionaldehyde substrate; Potency, µM (titrated, usually from 75.3 µM), for the others: at the highest dose activity, negative = inhibition, actives largely listed as inhibitors; 7.3% of 220,000 active; AID 1030;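 also: potency is read from the fitted curve at half-maximal effect; plate controls were no enzyme wells and a reference inhibitor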
* hit, by the source's call; [ ] = dose if it differs, or a comment. Most compounds without a hit are left out; they make up all but 11% or so of the library. Unless noted, calls follow the shape of the dose curve; as a rule, active = well fitted inhibition curve with a large enough effect (not every such curve was filed as active); inconclusive = small, poorly fitted or top-dose-only effect, or another doubt; inactive = no such curve, though single readings can be large or run the other way. Unless noted, % is scaled to controls: 0 for no effect and ±100 for the full control effect.

What do the screens show for `OCc1cc([C@@H](O)CNCCCCCCOCCCCc2ccccc2)ccc1O`?
HPGD block: -6%; ALDH1A1 block: -3%

Results for CCOC(=O)CN1CC23C=CC(O2)C(C(=O)NCc2ccc(C)cc2)C3C1=O (centres undefined) ?
PNC inhibitor: -28; HPGD block: 16µM*; ALDH1A1 block: -3%

What do the screens show for `CC1Nc2ccccc2C(=O)N1NS(=O)(=O)c1ccccc1` (centres undefined)?
PNC inhibitor: -6; HPGD block: -21%; ALDH1A1 block: inconclusive

How did CC1CCCC(NC(=S)NC(=O)c2ccccc2Br)C1C (centres undefined) do in these assays?
PNC inhibitor: -24; HPGD block: -25%; ALDH1A1 block: -3%

What do the screens show for `CCOc1ccccc1OCC(=O)Nc1ccc(S(=O)(=O)Nc2ncccn2)cc1`?
PNC inhibitor: 56; HPGD block: -16%; ALDH1A1 block: -2%

How did Cc1cccc(N(CC(=O)NCc2ccc3c(c2)OCO3)C(=O)CCC(=O)Nc2ccccn2)c1C do in these assays?
PNC inhibitor: 23; HPGD block: -15%; ALDH1A1 block: 28µM*

Results for CCCNC(=S)N1CCN(CC)CC1 ?
PNC inhibitor: -11; HPGD block: -7%; ALDH1A1 block: -5%

How did CN(C)c1[nH]c(=O)c(C#N)c2c1CCN2Cc1ccccc1 do in these assays?
PNC inhibitor: -12; HPGD block: 13µM*; ALDH1A1 block: inconclusive

How did CC1=NN(C(N)=S)C(=O)C1N=Nc1ccccc1C (centres undefined) do in these assays?
PNC inhibitor: -2; HPGD block: -26%; ALDH1A1 block: 5µM*

Results for NC(=O)CCc1c[nH]c2ccccc12 ?
PNC inhibitor: 30; HPGD block: -13%; ALDH1A1 block: -9%

Results for O=[N+]([O-])c1ccc(O)c(/C=N/Nc2ccccc2Cl)c1 ?
ALDH1A1 block: -7%

What do the screens show for `O=Cc1cccn1-c1sc2c(c1C(=O)O)CCCC2`?
PNC inhibitor: 22; HPGD block: -10%; ALDH1A1 block: 5%

What do the screens show for `CCN1CCCC1CN(Cc1cc2ccc(C)cc2[nH]c1=O)C(=S)Nc1ccccc1OC` (centres undefined)?
PNC inhibitor: -5; HPGD block: -10%; ALDH1A1 block: 14%

Results for CCOC(=O)C(Cc1ccccc1)C(=O)Nc1cccc2ccccc12 (centres undefined) ?
PNC inhibitor: 17; HPGD block: -15%; ALDH1A1 block: 5%

What do the screens show for `O=C(CN1CCC(Cc2ccccc2)CC1)Nc1ccc2c(c1)OCCO2`?
PNC inhibitor: 16; HPGD block: -8%; ALDH1A1 block: 28µM*

What do the screens show for `COC(=O)C(C)Sc1nc2c(c(=O)[nH]c(=O)n2C)n1CCCc1ccccc1` (centres undefined)?
PNC inhibitor: 31; HPGD block: -30%; ALDH1A1 block: inconclusive

How did COc1ccc(C(=O)NCc2ccccc2)cc1Br do in these assays?
PNC inhibitor: 27; HPGD block: -16%; ALDH1A1 block: 4%

What do the screens show for `COc1cc(NC(=S)Nc2ncccc2C)cc(OC)c1OC`?
ALDH1A1 block: 18µM*

What do the screens show for `COc1ccc(N2C(=O)CCC2(C#N)c2ccc(Br)cc2)cc1` (centres undefined)?
PNC inhibitor: 12; HPGD block: -3%; ALDH1A1 block: 3%

How did CNC(=O)[C@H](C)/C=C/C(NC(=O)OCc1ccccc1)c1ccc(C(=O)OC)cc1 (some centres undefined) do in these assays?
HPGD block: -5%; ALDH1A1 block: inconclusive

How did COc1ccc(S(=O)(=O)N(CC(=O)Nc2ccc(S(=O)(=O)N3CCOCC3)cc2)c2ccccc2)cc1 do in these assays?
PNC inhibitor: 3; HPGD block: 3.5µM*; ALDH1A1 block: inconclusive

Results for CC(=O)c1sc(-c2ccccc2Cl)nc1C ?
ALDH1A1 block: 3%

Results for CCOC(=O)c1c(NC(=O)CSc2nnc(Cc3ccccc3)o2)sc(C)c1C ?
PNC inhibitor: -20; HPGD block: -21%; ALDH1A1 block: 16µM*

How did NC(=O)CNC(=O)[C@@H]1CC2(CC(c3cccc([N+](=O)[O-])c3)=NO2)CN1C(=O)c1ccccc1 (some centres undefined) do in these assays?
PNC inhibitor: 1; HPGD block: -11%; ALDH1A1 block: 1µM*

What do the screens show for `O=C(c1cccnc1Cl)N1CCOCC1`?
ALDH1A1 block: 6%

How did NC[C@H]1O[C@H](n2cnc3c(N)ncnc32)C[C@@H]1O do in these assays?
HPGD block: -11%; ALDH1A1 block: -6%[13.5 µM]

Results for O=C(c1ccco1)N1CCN(C(=O)c2ccc(COc3ccc4c(c3)CCC4)o2)CC1 ?
PNC inhibitor: -27; HPGD block: 28µM*; ALDH1A1 block: 28µM*

How did COC(=O)[C@@]1(Cc2ccccc2)[C@H]2c3cc(C(=O)N4CCCC4)[nH]c3C[C@H]2CN1C(=O)c1ccccc1 do in these assays?
HPGD block: -7%; ALDH1A1 block: -3%

How did NC(=O)SCC(=O)Nc1ccc(Cl)c(Cl)c1 do in these assays?
PNC inhibitor: 23; HPGD block: -14%; ALDH1A1 block: inconclusive

High-throughput results (PubChem)
